± gives the standard deviation of the averaged measurements.
These compounds were tested on AEK1 (Tb927.3.2440) (assay: percent reduction in TR-FRET probe signal relative to DMSO control; higher = stronger displacement of ATP-site probe (binding)). Conditions: 1 µM; incubation time 1 h.
`CNC(=O)c1cc(Oc2ccc(NC(=O)Nc3ccc(Cl)c(C(F)(F)F)c3)c(F)c2)ccn1` [Regorafenib (BAY 73-4506)] was tested, and the “percent reduction in TR-FRET probe signal” value (“percent reduction” for short) was 11.5 ± 5.7%.
For `Oc1ccc(-c2nc(-c3ccc(F)cc3)c(-c3ccncc3)[nH]2)cc1`, the “percent reduction” value was -5.77 ± 4%.
With `O=C(Nc1ccccc1C(=O)NC1CCCCNC1=O)c1cc2ccccc2s1` (stereo not drawn) the “percent reduction” value was -0.533 ± 1.2%.
`C=CC(=O)Nc1ccc2ncnc(Nc3cccc(Br)c3)c2c1` was tested, and the “percent reduction” value was 12 ± 5.5%.
With `O=C(NC(NC(=S)Nc1ccc(F)c([N+](=O)[O-])c1)C(Cl)(Cl)Cl)C(c1ccccc1)c1ccccc1` (stereo not drawn) the “percent reduction” value was 3.75 ± 8.9%.
With `CCCCCCCCCCCCCCCc1cccc(O)c1C(=O)O` [Anacardic Acid] the “percent reduction” value was 19.2 ± 19%.
`CC(C)N(CCC(=O)c1ccc2ccccc2c1)Cc1ccccc1.Cl` was tested, and the “percent reduction” value was 1.95 ± 3.1%.
`O=c1ccc2ccc(O)c(O)c2o1` [Daphnetin] was tested, and the “percent reduction” value was -1.13 ± 8.9%.
For `COc1cc(F)c(F)c(Nc2ccc(I)cc2F)c1NS(=O)(=O)C1(C[C@H](O)CO)CC1` [Refametinib (RDEA119, Bay 86-9766)], the “percent reduction” value was -1.27 ± 14%.
`N[C@@H]1CCCN(c2c(/C=C3\SC(=O)NC3=O)cccc2-c2ccccc2)C1` was tested, and the “percent reduction” value was -4.54 ± 7.8%.
`Nc1cccc(S(=O)(=O)N2CCCN(S(=O)(=O)c3ccc4c(c3)OCCO4)CC2)c1` was tested, and the “percent reduction” value was -6.38 ± 4.5%.
`O=c1cc(-c2ccccc2)oc2c(O)c(O)ccc12` [7,8-Dihydroxyflavone] was tested, and the “percent reduction” value was -6.52 ± 5.7%.
In the case of `COc1ccc(-c2nc(N3CCOCC3)c3sc(CN(C)c4ncc(C(=O)NO)cn4)cc3n2)cn1`, the “percent reduction” value is reported as -2.41 ± 5.7%.
For `COc1ccc2cc(-c3[nH]c(-c4ccc(S(C)=O)cc4)nc3-c3ccncc3)ccc2c1` (stereo not drawn) [Tie2 kinase inhibitor], the “percent reduction” value was 2.05 ± 9.9%.
With `C=CC(=O)N1CCCC(n2nc(-c3ccc(Oc4ccccc4)cc3)c3c(N)ncnc32)C1` (stereo not drawn) the “percent reduction” value was 4.46 ± 4.9%.
In the case of `NC(=O)c1ccc(-c2nc(-c3ccc4c(c3)OCCO4)c(-c3ccccn3)[nH]2)cc1`, the “percent reduction” value is reported as -1.5 ± 7.3%.
`O=C(NCc1ccccc1)c1csc(Nc2ccncn2)n1` [Thiazovivin] was tested, and the “percent reduction” value was 10.4 ± 11%.
In the case of `Cc1cc(C(C)Nc2ccccc2)c2nc(N3CCOCC3)cc(=O)n2c1` (stereo not drawn), the “percent reduction” value is reported as -4.42 ± 15%.
`COc1cccc2cc(-c3nc([C@H]4CC[C@H](C(=O)O)CC4)n4ncnc(N)c34)[nH]c12` was tested, and the “percent reduction” value was -0.417 ± 9.2%.
In the case of `N#Cc1c(NC(=O)c2cccc3ccccc23)sc2c1CCCC2` [JNK Inhibitor IX], the “percent reduction” value is reported as -3.71 ± 5.5%.
With `O=C(NOC[C@H](O)CO)c1ccc(F)c(F)c1Nc1ccc(I)cc1F` the “percent reduction” value was -3.89 ± 11%.
For `Cn1cnc2c(F)c(Nc3ccc(Br)cc3F)c(C(=O)NOCCO)cc21`, the “percent reduction” value was -1.44 ± 2.7%.
In the case of `CC(C)CC(=O)Nc1n[nH]c2c1CN(C(=O)C1CCN(C)CC1)C2(C)C`, the “percent reduction” value is reported as -0.07 ± 7.6%.
For `CCOC(=O)c1cnc2ccc(-c3cncc(NS(=O)(=O)c4ccccc4)c3)cn12`, the “percent reduction” value was -3.6 ± 8.8%.
`COc1cc2c(Oc3ccc(NC(=O)C4(C(=O)Nc5ccc(F)cc5)CC4)cc3F)ccnc2cc1OCCCN1CCOCC1` was tested, and the “percent reduction” value was 56 ± 11%.
For `C[C@@H]1COC(Nc2ccc3ncnc(Nc4ccc(OCc5nccs5)c(Cl)c4)c3c2)=N1` [Varlitinib], the “percent reduction” value was 11.3 ± 2.9%.
For `Cc1cc(Nc2nc(N[C@@H](C)c3ncc(F)cn3)ncc2Cl)n[nH]1`, the “percent reduction” value was 56.5 ± 16%.
With `Cc1cc(Nc2ncc3c(n2)N(C)C(=O)N(c2cc(NC(=O)c4cccc(C(F)(F)F)c4)ccc2C)C3)n(C)n1` the “percent reduction” value was 5.55 ± 14%.
`CNc1nc(-c2ccc3c(N)n[nH]c3c2)cc(N2C[C@@H](C(=O)NC3CCCCC3)CC[C@H]2C)n1` was tested, and the “percent reduction” value was 14.7 ± 20%.
With `O=C(NCCCNc1nc(Nc2cccc(NC(=O)N3CCCC3)c2)ncc1I)c1cccs1` the “percent reduction” value was -0.457 ± 1.2%.
With `Cc1ccc(S(=O)(=O)/C=C/C#N)cc1` the “percent reduction” value was -7.27 ± 4.2%.
`O=C(NC1CCNCC1)c1n[nH]cc1NC(=O)c1c(Cl)cccc1Cl` was tested, and the “percent reduction” value was -2.75 ± 9.5%.
With `CNc1nc(Nc2cnn([C@H]3CCN(C4COC4)C[C@@H]3F)c2Cl)ncc1C(F)(F)F` the “percent reduction” value was 9.94 ± 3.4%.
For `O=C1Nc2cc(Br)ccc2/C1=C1/Nc2ccccc2/C1=N\O`, the “percent reduction” value was 2.19 ± 11%.
In the case of `Cl.O=S(=O)(c1cccc2cnccc12)N1CCCNCC1` [Fasudil (HA-1077) HCl], the “percent reduction” value is reported as 4.93 ± 2%.
`CCc1cncnc1N1CCN(Cc2nc3cc(C(F)(F)F)ccc3[nH]2)CC1` was tested, and the “percent reduction” value was -7.37 ± 13%.
For `C[C@@]1(C(=O)Nc2ccc(F)nc2)CCCN1c1nc(Nc2cc(C3CC3)[nH]n2)c2cccn2n1`, the “percent reduction” value was 23.1 ± 8.1%.
`CN1CCN(c2ccc(Nc3cc(-c4cccc(-n5ccc6cc(C7CC7)cc(F)c6c5=O)c4CO)cn(C)c3=O)nc2)CC1` was tested, and the “percent reduction” value was 6.04 ± 9%.

Reference: the supplement of paper PMC10720658
